# Results filed as inconclusive are left out. Active and inactive are the calls of the source. Unless noted, calls follow the shape of the dose curve; as a rule, active = well fitted curve in the direction sought with a large enough effect; inconclusive = small, poorly fitted or top-dose-only effect, or another doubt; inactive = no such curve, though single readings can be large; an effect the other way counts as inactive or inconclusive.
# How the values were obtained:
# [1] = biological target: Lysosomal acid glucosylceramidase (Homo sapiens) (UniProt P04062); experiment: Glucocerebrosidase-p2 (AID 348; in the data active = potency below about 10 µM; also: potency is read from the fitted curve at half-maximal effect); settings: purified GBA, blue fluorogenic substrate, 40 min
# Sequence of Lysosomal acid glucosylceramidase (Homo sapiens) (P04062 whole entry, looked up): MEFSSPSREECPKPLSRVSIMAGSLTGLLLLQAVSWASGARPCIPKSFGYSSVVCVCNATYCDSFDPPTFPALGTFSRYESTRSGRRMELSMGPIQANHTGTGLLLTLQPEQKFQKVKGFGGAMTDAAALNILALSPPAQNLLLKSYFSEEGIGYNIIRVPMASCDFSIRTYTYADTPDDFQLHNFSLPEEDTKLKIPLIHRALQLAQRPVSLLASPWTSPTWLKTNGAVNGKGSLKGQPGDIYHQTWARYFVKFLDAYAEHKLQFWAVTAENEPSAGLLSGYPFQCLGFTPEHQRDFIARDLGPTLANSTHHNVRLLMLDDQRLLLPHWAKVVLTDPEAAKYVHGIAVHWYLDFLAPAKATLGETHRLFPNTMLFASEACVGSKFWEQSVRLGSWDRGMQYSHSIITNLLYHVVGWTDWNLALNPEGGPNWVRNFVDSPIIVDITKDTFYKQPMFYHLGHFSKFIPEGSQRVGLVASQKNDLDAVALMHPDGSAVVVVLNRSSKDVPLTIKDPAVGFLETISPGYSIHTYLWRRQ
# Method in brief: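 Normal human glucocerebrosidase (0.2 nM) with blue fluorogenic substrate (80 uM final) in citrate/phosphate pH 5.9 with 10mM sodium taurocholate, 0.01% tween-20; 40 min RT, NaOH/glycine stop; fluorescence Ex 365/Em 440; AC50 from a titration from 0.6 nM upwards.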
# [2] = AP1 Signaling Pathway (AID 357; active = well fitted curve in either direction with a large enough effect, not every such curve was filed as active;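 also: ME-180 reporter cells stimulated with EGF at its EC50 level; % is scaled to controls: 0 for no effect and ±100 for the full control effect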); settings: ME-180 AP-1-bla reporter, EGF-induced, beta-lactamase ratio, 5 h; at 7.69 µM (top of the series) unless noted
# Method in brief: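 First, ME-180 AP-1-bla cells were cultured overnight at 37 °C in low-serum Opti-MEM. Next, titrated compounds with EC50 EGF were incubated 5 hours. Finally, CCF4 was added for 2.5 hours and the 460/530 nm ratio recorded.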
# [3] = biological target: Cytochrome P450 1A2 (Homo sapiens) (UniProt P05177); experiment: p450-cyp1a2 (AID 410; calls by dose curve; also: potency is read from the fitted curve at half-maximal effect)
# Sequence of Cytochrome P450 1A2 (Homo sapiens) (P05177 whole entry, looked up): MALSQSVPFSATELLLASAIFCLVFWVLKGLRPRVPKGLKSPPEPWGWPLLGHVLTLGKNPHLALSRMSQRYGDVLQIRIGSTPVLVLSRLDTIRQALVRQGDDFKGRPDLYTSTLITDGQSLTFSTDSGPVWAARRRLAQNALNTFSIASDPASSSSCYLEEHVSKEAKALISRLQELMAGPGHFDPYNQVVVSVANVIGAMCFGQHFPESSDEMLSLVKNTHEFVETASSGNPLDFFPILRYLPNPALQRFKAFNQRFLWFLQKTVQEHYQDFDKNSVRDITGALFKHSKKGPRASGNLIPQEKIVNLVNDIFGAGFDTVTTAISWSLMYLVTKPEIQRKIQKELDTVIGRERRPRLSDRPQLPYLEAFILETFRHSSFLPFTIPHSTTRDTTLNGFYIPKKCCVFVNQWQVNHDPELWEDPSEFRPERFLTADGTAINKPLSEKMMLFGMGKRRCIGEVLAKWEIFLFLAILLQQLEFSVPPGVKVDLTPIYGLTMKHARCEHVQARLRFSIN
# Method in brief: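 Luminescent demethylation readout: Luciferin-ME (100uM, equal to Km) turned over by 20nM CYP1A2 for 60 min at room temperature after NADPH regeneration addition, following 10 min compound preincubation. Normalization used 57 uM furafylline as full inhibition.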
# [4] = NFAT Signaling Pathway (AID 444; active = well fitted curve in either direction with a large enough effect, not every such curve was filed as active;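 also: carbachol stimulus at about its EC50 of 1 µM final; % is scaled to controls: 0 for no effect and ±100 for the full control effect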); settings: Jurkat NFAT-bla M1, carbachol, beta-lactamase ratio, 5 h; at 7.69 µM (top of the series) unless noted
# Method in brief: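 Jurkat cells with NFAT-driven β-lactamase reporter and co-expressed M1 receptor, stimulated with carbachol (final 1 uM, ~EC50), compound titration, 5 h at 37 °C. CCF4 loaded 1 h at RT; 460/530 nm ratio gave %activity and AC50.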
# [5] = Stat Signaling Pathway (AID 446; active = well fitted curve in either direction with a large enough effect, not every such curve was filed as active;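 also: ME-180 cervical cancer cells given 40 pM IL-6 alongside compound; SIE-controlled beta-lactamase reporter measured as 460/530 nm FRET emission ratio; % is scaled to controls: 0 for no effect and ±100 for the full control effect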); settings: ME-180 SIE beta-lactamase reporter, IL-6 stimulated, 5 h; at 7.69 µM (top of the series) unless noted
# Method in brief: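 FRET read-out (405 nm excitation, 460/530 nm emission) of a beta-lactamase reporter under a STAT-inducible element in ME-180 cervical carcinoma cells. Cells with compound receive 40 pM IL-6 for 5 h. Values are normalised to AC90 stimulation and AC90 JAK-inhibitor controls.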
# [6] = biological target: Glucocorticoid receptor (Homo sapiens) (UniProt P04150); experiment: GR-GFP Redistribution (AID 450;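 active = compounds whose dose series gives a full or clear partial fitted curve of increased nuclear translocation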; also: potency is read from the fitted curve at half-maximal effect); settings: U2OS GR-GFP nuclear translocation, laser cytometry, 2 h
# Sequence of Glucocorticoid receptor (Homo sapiens) (P04150 whole entry, looked up, the tested form may be a part): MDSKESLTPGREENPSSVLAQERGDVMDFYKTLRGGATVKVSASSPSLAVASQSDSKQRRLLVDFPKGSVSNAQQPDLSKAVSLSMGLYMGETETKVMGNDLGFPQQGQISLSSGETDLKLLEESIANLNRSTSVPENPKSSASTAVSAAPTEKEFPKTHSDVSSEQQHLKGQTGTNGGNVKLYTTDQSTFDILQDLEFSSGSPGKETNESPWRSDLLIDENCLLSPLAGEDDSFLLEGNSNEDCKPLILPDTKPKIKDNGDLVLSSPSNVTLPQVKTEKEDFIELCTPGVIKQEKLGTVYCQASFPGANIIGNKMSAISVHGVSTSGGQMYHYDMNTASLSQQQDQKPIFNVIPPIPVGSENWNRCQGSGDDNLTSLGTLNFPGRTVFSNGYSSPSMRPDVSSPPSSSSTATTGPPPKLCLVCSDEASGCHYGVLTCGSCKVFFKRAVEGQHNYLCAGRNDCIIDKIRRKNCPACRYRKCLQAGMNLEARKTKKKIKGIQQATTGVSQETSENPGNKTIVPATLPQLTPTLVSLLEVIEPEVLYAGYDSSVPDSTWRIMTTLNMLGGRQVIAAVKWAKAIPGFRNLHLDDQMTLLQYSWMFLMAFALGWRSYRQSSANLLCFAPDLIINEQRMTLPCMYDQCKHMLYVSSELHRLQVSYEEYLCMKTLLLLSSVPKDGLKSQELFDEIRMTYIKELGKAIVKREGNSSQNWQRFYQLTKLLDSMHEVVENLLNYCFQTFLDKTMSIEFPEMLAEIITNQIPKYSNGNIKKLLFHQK
# [7] = biological target: Glucocorticoid receptor (Homo sapiens) (UniProt P04150); experiment: GR-EFC Redistribution (AID 451; calls by dose curve; also: potency is read from the fitted curve at half-maximal effect); settings: CHO-K1 GR-EFC translocation, beta-gal luminescence, 2 h
# Method in brief: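 CHO-K1 cells expressing nuclear EA and GR-ED fragments of b-gal; compounds titrated up to 46 uM final, 2 h at 37 C. GR nuclear translocation read as complemented b-gal luminescence after 1 h RT detection.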
# [8] = biological target: Mitogen-activated protein kinase 10 (Mus musculus) (UniProt Q61831); experiment: JNK3 AlphaScreen Assay (AID 530; active = well fitted curve in either direction with a large enough effect, not every such curve was filed as active;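 also: kinase came from lysate of stimulated human HepG2 cells; signal reports phosphorylation of biotinylated GST-cJun 1-79 at Ser73 with 10 µM ATP; % is scaled to controls: 0 for no effect and ±100 for the full control effect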)
# Method in brief: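 Activity was read by AlphaScreen after JNK3-containing HepG2 lysate (cytokine pre-activated) phosphorylated biotinylated GST-cJun with 10 uM ATP at room temperature. Phospho-Ser73 cJun antibody with Protein-A acceptor beads provided detection.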
# [9] = biological target: 3',5'-cyclic-AMP phosphodiesterase 4B (Homo sapiens) (UniProt Q07343); experiment: qHTS Assay for Inhibitors of PDE-IV (AID 607; active = well fitted activation curve with a large enough effect in the main read-out, with a control signal flat, not every such curve was filed as active; also: % of control where 0% means no effect)
# Sequence of 3',5'-cyclic-AMP phosphodiesterase 4B (Homo sapiens) (Q07343 whole entry, looked up): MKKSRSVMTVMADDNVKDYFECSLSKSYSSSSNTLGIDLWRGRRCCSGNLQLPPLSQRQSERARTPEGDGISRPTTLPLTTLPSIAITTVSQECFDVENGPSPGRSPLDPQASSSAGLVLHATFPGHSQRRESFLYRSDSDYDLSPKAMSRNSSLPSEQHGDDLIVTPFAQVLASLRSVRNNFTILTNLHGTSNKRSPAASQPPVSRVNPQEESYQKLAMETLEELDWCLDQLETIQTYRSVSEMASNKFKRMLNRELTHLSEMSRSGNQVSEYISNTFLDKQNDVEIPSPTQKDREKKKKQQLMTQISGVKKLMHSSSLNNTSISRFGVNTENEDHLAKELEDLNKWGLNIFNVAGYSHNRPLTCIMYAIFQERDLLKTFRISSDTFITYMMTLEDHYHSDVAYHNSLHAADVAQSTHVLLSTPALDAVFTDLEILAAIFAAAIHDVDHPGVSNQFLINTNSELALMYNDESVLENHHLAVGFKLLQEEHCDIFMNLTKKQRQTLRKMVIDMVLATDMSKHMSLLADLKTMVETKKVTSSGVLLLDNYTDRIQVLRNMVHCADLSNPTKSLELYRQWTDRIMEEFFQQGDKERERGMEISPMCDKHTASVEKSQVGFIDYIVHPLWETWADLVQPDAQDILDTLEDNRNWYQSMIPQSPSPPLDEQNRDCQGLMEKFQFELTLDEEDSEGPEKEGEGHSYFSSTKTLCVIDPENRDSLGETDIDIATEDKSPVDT
# Method in brief: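 Cell-based read-out of cAMP via a modified cyclic nucleotide-gated channel and membrane potential dye (535/590 nm) in HEK293 cells expressing PDE4 endogenously. Compounds tested up to 22.9 uM final; 100 uM RO 20-1724 reference.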
# [10] = qHTS Assay for Lipid Storage Modulators (AID 1519; calls by dose curve); settings: Drosophila S3 cells, BODIPY lipid droplet/cell ratio, laser cytometry, cells loaded with oleic acid; for activity change, negative = inhibition: at 57.5 µM (top of the series)
# Method in brief: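 Cells seeded at 5,000 per well were treated with compounds over a concentration series and loaded with oleic acid (400 uM, as added). Lipid droplet fluorescence (488 nm excitation, 500-530 nm channel) was read by laser-scanning cytometry and normalized to 20 uM Triacsin C.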
# [11] = biological target: Ubiquitin carboxyl-terminal hydrolase 1 (Homo sapiens) (UniProt O94782); experiment: Inhibitors of USP1/UAF1: Pilot qHTS (AID 504865);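 also: rhodamine fluorescence freed from ubiquitin-rhodamine substrate followed over time; top concentration of the series differs between compounds; % is scaled to controls: 0 for no effect and ±100 for the full control effect; nearly all actives have a fitted effect of over 35% in size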
# Sequence of Ubiquitin carboxyl-terminal hydrolase 1 (Homo sapiens) (O94782 whole entry, looked up): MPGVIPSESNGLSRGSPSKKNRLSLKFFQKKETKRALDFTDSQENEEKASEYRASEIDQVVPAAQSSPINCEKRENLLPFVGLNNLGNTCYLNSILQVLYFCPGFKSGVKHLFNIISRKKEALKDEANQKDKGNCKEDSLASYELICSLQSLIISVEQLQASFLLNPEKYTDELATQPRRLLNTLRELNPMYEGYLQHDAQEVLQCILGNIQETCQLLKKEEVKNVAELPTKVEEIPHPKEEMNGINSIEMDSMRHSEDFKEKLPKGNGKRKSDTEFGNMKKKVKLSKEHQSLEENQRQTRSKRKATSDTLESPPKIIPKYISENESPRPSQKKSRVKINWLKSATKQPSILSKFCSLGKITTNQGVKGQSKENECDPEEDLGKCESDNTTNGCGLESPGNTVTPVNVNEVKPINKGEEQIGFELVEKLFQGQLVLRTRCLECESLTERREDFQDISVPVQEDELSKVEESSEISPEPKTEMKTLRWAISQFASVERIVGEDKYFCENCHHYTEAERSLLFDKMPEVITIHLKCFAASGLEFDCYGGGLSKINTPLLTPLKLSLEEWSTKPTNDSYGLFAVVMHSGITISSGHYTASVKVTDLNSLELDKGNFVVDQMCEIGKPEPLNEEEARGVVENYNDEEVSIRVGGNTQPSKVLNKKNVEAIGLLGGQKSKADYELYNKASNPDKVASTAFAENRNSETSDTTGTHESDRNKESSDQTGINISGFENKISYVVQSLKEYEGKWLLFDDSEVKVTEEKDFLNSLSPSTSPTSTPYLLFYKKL
# Method in brief: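 Deubiquitinase activity followed as kinetic rhodamine fluorescence release from 150 nM Ub-Rho. 1 nM USP1/UAF1 with compound, after 15 min room-temperature preincubation, in HEPES pH 7.8 buffer containing TCEP, EDTA, BSA and Tween-20.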
# [12] = Primary qHTS for small molecule stabilizers of the endoplasmic reticulum resident proteome: Secreted ER Calcium Modulated Protein (SERCaMP) assay (AID 1508630); also: % is scaled to controls: 0 for no effect and ±100 for the full control effect
# Method in brief: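 The SH-SY5Y reporter protocol was run at 3 concentrations up to 38.3 uM (primary) or 11 concentrations (follow-up): 16 h compound, 100 nM thapsigargin for 4 h, then extracellular luciferase luminescence.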
# [13] = biological target: Dual specificity protein kinase CLK4 (Homo sapiens) (UniProt Q9HAZ1); experiment: qHTS Assay for Inhibitors of CDC-like Kinase 4 (ADP-FP Assay) (AID 1795);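 also: recombinant human CLK4 phosphorylating RS repeat peptide at 1 µM ATP; % is scaled to controls: 0 for no effect and ±100 for the full control effect; nearly all actives have a fitted effect of over 60% in size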
# Sequence of Dual specificity protein kinase CLK4 (Homo sapiens) (Q9HAZ1 whole entry, looked up): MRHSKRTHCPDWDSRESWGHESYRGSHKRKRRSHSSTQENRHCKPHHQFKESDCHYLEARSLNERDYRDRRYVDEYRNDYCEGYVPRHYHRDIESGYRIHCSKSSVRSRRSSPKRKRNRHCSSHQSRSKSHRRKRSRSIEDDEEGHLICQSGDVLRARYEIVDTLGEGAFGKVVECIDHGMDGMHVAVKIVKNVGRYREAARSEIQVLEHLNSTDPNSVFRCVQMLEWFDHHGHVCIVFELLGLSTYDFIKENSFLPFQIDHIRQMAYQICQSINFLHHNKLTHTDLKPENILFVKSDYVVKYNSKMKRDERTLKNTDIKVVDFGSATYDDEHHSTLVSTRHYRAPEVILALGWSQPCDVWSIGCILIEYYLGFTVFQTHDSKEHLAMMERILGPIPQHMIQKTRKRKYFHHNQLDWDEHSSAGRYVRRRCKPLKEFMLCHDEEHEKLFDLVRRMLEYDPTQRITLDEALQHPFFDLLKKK
# Method in brief: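 Kinase activity was measured as ADP production using Transcreener orange tracer (4 nM) and ADP antibody (1 ug/mL) fluorescence polarization, with ADP calculated from a calibration curve. The 1 h reaction contained 6.25 nM Clk4, 1 uM ATP and 100 uM RS peptide at pH 7.5 with Mg2+.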
# [14] = biological target: Cytochrome P450 3A4 (Homo sapiens) (UniProt P08684); experiment: qHTS Assay for Inhibitors and Substrates of Cytochrome P450 3A4 (AID 884); also: potency is read from the fitted curve at half-maximal effect; nearly all actives have a fitted effect of over 50% in size
# Sequence of Cytochrome P450 3A4 (Homo sapiens) (P08684 whole entry, looked up): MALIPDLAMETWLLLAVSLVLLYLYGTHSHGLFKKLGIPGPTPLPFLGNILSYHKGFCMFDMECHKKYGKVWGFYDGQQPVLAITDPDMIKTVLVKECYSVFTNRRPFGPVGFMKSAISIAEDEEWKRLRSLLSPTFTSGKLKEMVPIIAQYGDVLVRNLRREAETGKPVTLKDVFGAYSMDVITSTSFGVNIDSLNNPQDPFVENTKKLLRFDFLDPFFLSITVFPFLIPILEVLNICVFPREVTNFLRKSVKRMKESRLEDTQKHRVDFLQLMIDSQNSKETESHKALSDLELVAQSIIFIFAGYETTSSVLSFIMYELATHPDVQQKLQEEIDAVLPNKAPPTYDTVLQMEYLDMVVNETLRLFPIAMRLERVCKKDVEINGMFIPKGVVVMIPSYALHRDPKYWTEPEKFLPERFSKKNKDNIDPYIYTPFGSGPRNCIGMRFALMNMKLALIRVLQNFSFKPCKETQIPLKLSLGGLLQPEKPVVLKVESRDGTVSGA
# Method in brief: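 Luminescent readout of luciferin produced by CYP3A4 (20 nM) dealkylation of Luciferin-PPXE, 25 uM (its KM). NADPH-driven reaction ran 60 min at RT after 10 min compound preincubation; data scaled to 57 uM ketoconazole as 100% inhibition.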
# [15] = biological target: Cytochrome P450 3A4 (Homo sapiens) (UniProt P08684); experiment: qHTS Assay for Activators of Cytochrome P450 3A4 (AID 885); also: nearly all actives have a fitted effect of over 65% in size
# Method in brief: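 Luminescent readout of luciferin formed from 25 uM Luciferin-PPXE (KM level) by 20 nM CYP3A4 in 200 mM KPO4, with 60 min NADPH-driven reaction at room temperature after 10 min compound exposure. Ketoconazole (57 uM) defined 100% inhibition.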
# [16] = Confirmation and Secondary Assay for Modulators of Hemoglobin Beta Chain Splicing at IVS2 654 locus (AID 910);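 also: HeLa cells stably carrying EGFP split by mutant beta-globin IVS2-654 intron; % of control where 0% means no effect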
# Method in brief: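 HeLa cells stably expressing EGFP interrupted by β-globin IVS2-654 intron, seeded overnight in Opti-MEM/2% FCS, then treated 2 days at 37 °C. Restored splicing read as total peak GFP intensity per well by laser scanning cytometry (488 nm excitation, 500–520 nm emission); 500 nM antisense PNA as control.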
# [17] = Confirmation and Secondary Assay for Modulators of Hemoglobin Beta Chain Splicing at IVS2 705 locus (AID 930);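 also: HeLa cells stably expressing the EGFP-705 splicing reporter; GFP fluorescence per well restored by corrected splicing of the IVS2-705 intron in EGFP; % of control where 0% means no effect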
# Method in brief: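 Fluorescence gain (488 nm laser, 500-520 nm PMT) reflects restored correct splicing of a mutant IVS2-705 intron inside EGFP in stably transfected HeLa cells after 2-day compound treatment.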
# [18] = qHTS Assay for Identification of Small Molecule Agonists for Hypoxia Response Element Signaling Pathway (AID 914; active = well fitted activation curve with a large enough effect in the signal ratio, with a control signal flat, not every such curve was filed as active; the % refers to the signal ratio; also: potency is read from the fitted curve at half-maximal effect; as to activation: % of control where 0% means no effect); settings: ME-180 (cervical carcinoma) HRE-bla reporter, beta-lactamase ratio, CoCl2, 17 h; activation: stronger effect = higher value
# Method in brief: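 A beta-lactamase reporter under hypoxia response element control in ME-180 cells served as the system. Compound titrations plus EC50 CoCl2 ran 17 h at 37 degrees Celsius; AC50 values were fitted from %Activity.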
# [19] = measured here: cell count channel max response
# [20] = measured here: lipid channel max response
compound,measurement,setting,value
COCCNc1cc(-c2c(C)noc2C)ncn1,Potency,[1],> 11.4 µM (inactive)
same,"activity change, negative = inhibition",[2],-3.45% (inactive)
same,Potency,[3],10 µM (active)
same,"activity change, negative = inhibition",[4],3.73% (inactive)
same,"activity, negative = inhibition",[5],0.472% (inactive)
same,Potency,[6],> 46 µM (inactive)
same,Potency,[7],> 46 µM (inactive)
same,outcome,[8],inactive
same,Potency,[9],inactive
same,"activity change, negative = inhibition",[10],8.14% (inactive)
same,max response,[10]; [19],13%
same,max response,[10]; [20],22.2%
same,Potency,[11],inactive
same,Potency,[12],inactive
N#Cc1ccccc1-c1nc(NCCN2CCOCC2)c2ccccc2n1,Potency,[1],> 11.4 µM (inactive)
same,"activity change, negative = inhibition",[2],1.04% (inactive)
same,"activity change, negative = inhibition",[4],-3.19% (inactive)
same,"activity, negative = inhibition",[5],2.02% (inactive)
same,Potency,[7],> 46 µM (inactive)
same,outcome,[8],inactive
same,Potency,[9],inactive
same,"activity change, negative = inhibition",[10],4.61% (inactive)
same,max response,[10]; [19],14.8%
same,max response,[10]; [20],18.6%
same,Potency,[13],inactive
same,Potency,[11],inactive
same,Potency,[12],inactive
COc1ccc(-n2c(=O)cnc3cnc(N4CCN(C)CC4)nc32)cc1,Potency,[1],> 11.4 µM (inactive)
same,"activity change, negative = inhibition",[2],-6.82% (inactive)
same,"activity change, negative = inhibition",[4],-9.46% (inactive)
same,"activity, negative = inhibition",[5],2.91% (inactive)
same,Potency,[6],> 9.22 µM (inactive)
same,Potency,[7],> 46 µM (inactive)
same,outcome,[8],inactive
same,"activity change, negative = inhibition",[10],2.82% (inactive)
same,max response,[10]; [19],18.4%
same,max response,[10]; [20],19.5%
same,Potency,[13],inactive
same,Potency,[11],inactive
same,Potency,[12],inactive
Cc1noc(C)c1-c1nccc(NCc2cccnc2)n1,Potency,[1],> 11.4 µM (inactive)
same,"activity change, negative = inhibition",[2],7.38% (inactive)
same,Potency,[3],0.158 µM (active)
same,"activity change, negative = inhibition",[4],-9.01% (inactive)
same,"activity, negative = inhibition",[5],10.1% (inactive)
same,Potency,[6],> 46 µM (inactive)
same,Potency,[7],> 46 µM (inactive)
same,outcome,[8],inactive
same,Potency,[9],inactive
same,Potency,[14],3.98 µM (active)
same,Potency,[15],inactive
same,outcome,[16],inactive
same,outcome,[17],inactive
same,"activity change, negative = inhibition",[10],4.68% (inactive)
same,max response,[10]; [19],14.6%
same,max response,[10]; [20],21.8%
same,Potency,[11],inactive
same,Potency,[12],inactive
Cc1cnc(CNc2ncncc2-c2ccc(C(=O)N(C)C)cc2)cn1,Potency,[1],> 11.4 µM (inactive)
same,"activity change, negative = inhibition",[2],5.94% (inactive)
same,Potency,[3],20 µM (active)
same,"activity change, negative = inhibition",[4],2.85% (inactive)
same,"activity, negative = inhibition",[5],9.42% (inactive)
same,Potency,[6],> 46 µM (inactive)
same,Potency,[7],> 46 µM (inactive)
same,outcome,[8],inactive
same,Potency,[9],inactive
same,Potency,[15],inactive
same,outcome,[16],inactive
same,activation,[18],0.757% (inactive)
same,outcome,[17],inactive
same,"activity change, negative = inhibition",[10],10.8% (inactive)
same,max response,[10]; [19],16%
same,max response,[10]; [20],28.5%
same,Potency,[11],inactive
same,Potency,[12],inactive
CN1CCN(c2ncc3nc(-c4cccs4)c(=O)n(CCC#N)c3n2)CC1,Potency,[1],> 11.4 µM (inactive)
same,Potency,[3],15.8 µM (active)
same,Potency,[6],> 9.22 µM (inactive)
same,Potency,[7],> 46 µM (inactive)
same,outcome,[8],inactive
same,Potency,[9],inactive
same,Potency,[15],inactive
same,Potency,[18],3.16 µM (active)
same,"activity change, negative = inhibition",[10],0.733% (inactive)
same,max response,[10]; [19],11.3%
same,max response,[10]; [20],9.27%
same,Potency,[13],inactive
same,Potency,[11],inactive
same,Potency,[12],inactive

# From PubChem BioAssay (NCATS)
